Test results reported in PubChem BioAssay AID1565 (Sanford-Burnham Center for Chemical Genomics, 2009).
Out of some 290,000 compounds screened, about 3,200 (1.1%) were called active. The entries come from a sample that favours actives as a whole. Unmarked numbers belong to inactive results. No stated cut-off is given here; in the data, active means inhibition above about 60%; inactive means the rest.

Each molecule was assayed against Phosphoethanolamine/phosphocholine phosphatase (Homo sapiens) (UniProt Q8TCT1) (assay: PubChem AID 1565). Settings: recombinant PHOSPHO1, absorbance phosphatase assay; at 13.3 µM; active compounds read high.
Phosphoethanolamine/phosphocholine phosphatase (Homo sapiens), sequence (Q8TCT1 whole entry, looked up): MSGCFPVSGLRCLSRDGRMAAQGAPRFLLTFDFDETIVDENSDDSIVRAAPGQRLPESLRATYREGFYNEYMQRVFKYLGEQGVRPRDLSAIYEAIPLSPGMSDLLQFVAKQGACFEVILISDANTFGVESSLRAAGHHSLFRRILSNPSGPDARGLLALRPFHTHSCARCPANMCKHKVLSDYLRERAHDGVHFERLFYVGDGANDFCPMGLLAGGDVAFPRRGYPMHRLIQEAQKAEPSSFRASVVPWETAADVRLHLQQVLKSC

SMILES | inhibition
COc1ccc(OC)c(NC(=O)Cc2cccs2)c1 | 3.8%
CCN(CC)c1ccc(NC(=O)c2ccc(Cl)nc2)cc1 | 74.3% (active)
Cc1ccc(-n2nc3c(=O)n(C(C)C(=O)NCc4ccc5c(c4)OCO5)nc(C)c3c2C)cc1 (configuration not stated) | 18.3%
CCCCNC(=O)CSc1nc2ccc(NC(=O)CSc3nnc(N)s3)cc2s1 | -25.6%
O=C(Nc1ccc(C(=O)O)cc1)/C(=C\c1ccccc1)NC(=O)c1ccc(Br)cc1 | 25%
O=S(=O)(Cc1cc(Cl)nc(-c2cccnc2)n1)c1ccccc1 | 17.6%
Cc1cc(NC(=O)CSc2nc3cc(Cl)ccc3c(=O)n2Cc2ccco2)no1 | 12.3%
COc1ccc(Cl)cc1NC(=O)CN(C)C(=O)CCCc1c[nH]c2ccccc12 | 9.8%
CC(C)[C@H](NC(=O)N1CCn2c1nc1ccccc12)C(=O)NC1CC1 | 46.9%
CCCCn1c(SCC(=O)N2CCC(C(=O)OCC)CC2)nc2cc(S(N)(=O)=O)ccc21 | 1.5%
CCN(CC)C(=O)c1sc2nc(-c3ccccc3)ccc2c1N | 21.4%
Cc1nc2ccc(S(=O)(=O)N(C)CC(=O)NC(C)c3ccccc3)cc2s1 (configuration not stated) | 64% (active)
COc1ccc2c(c1)C(NS(=O)(=O)OCC(Cl)(Cl)Cl)CCC2 (configuration not stated) | -7.3%
Cc1ccc(NC(=S)Nc2ccc(F)cc2)cc1 | 19.2%
CC(C)C(=O)NCc1cc(-c2ccc(Cl)cc2)no1 | 32.2%
Cc1nnc(SCC(N)=O)n1CC1CCCO1 (configuration not stated) | 14.5%
O=C(Nc1cccc(NC(=O)N2CCN(c3ccccc3)CC2)c1)N1CCN(c2ccccc2)CC1 | 12.4%
Cc1cc(NC(=O)CSc2nc3c(cc2C#N)CCCCC3)no1 | 56%
Cc1ccc(N(C(=O)c2snc(C(N)=O)c2N)C(C(=O)NCC2CCCO2)c2c[nH]c3ccccc23)cc1 (configuration not stated) | 35.7%
Cc1cccc(-c2noc(-c3ccc(F)cc3)n2)c1 | -3.7%
CN(CCc1ccccn1)C(=O)c1ccc(OC2CCN(Cc3ccccn3)CC2)cc1 | 17%

SMILES | inhibition
CCc1cc(-c2n[nH]c(=S)n2CC(C)C)cs1 | -17%
O=C(Cn1ncc2c3ccccc3n(Cc3ccccc3)c2c1=O)NCCCN1CCOCC1 | 57.9%
CCOC(=O)C1(CCOC)CCN(Cc2cc3ccccc3s2)CC1 | 3.1%
O=[N+]([O-])c1ccc2c(c1)Nc1nc3ccccc3nc1N2 | 29.5%
Cc1ccccc1OCCC(=O)OCC(=O)NC(C)c1ccccc1 (configuration not stated) | 64.7% (active)
O=C(Nc1ccccc1)N1CCN(C(=O)Nc2ccccc2)CC1 | 15.9%
CCOC(=O)N1CCN(C(c2cccnc2)c2ccc3cccnc3c2O)CC1 (configuration not stated) | 96.9% (active)
Cc1ccc(S(=O)(=O)Cc2cc(-c3ccc(Cl)cc3)no2)cc1 | 65.8% (active)
Cc1ccc(Nc2nc(N3CCOCC3)nc(N3CCOCC3)n2)cc1Cl | 6.9%
Cc1ccc(NC(=S)N/N=C2/CCCc3c(C)cc(C)cc32)cc1 | 85.8% (active)
CSc1ccc(CNC(=O)c2ccc(NC(=O)C3=CSCCO3)cc2)cc1 | 69% (active)
O=C(CSc1nnc(-c2cccs2)n1Cc1ccco1)c1ccc2c(c1)OCO2 | -69.6%
N#Cc1ccccc1-n1c(N)c(C(=O)N2CCCC2)sc1=S | -13.6%
CC1CCN(CC(O)COc2ccc(C(=O)c3ccccc3)cc2)CC1 (configuration not stated) | 8.5%
CCOC(=O)c1c(C)[nH]c(C)c1S(=O)(=O)NCCCc1ccco1 | -28.5%
Oc1ccccc1/C=N/n1c(-c2cccs2)n[nH]c1=S | 106% (active)
CCc1ccc(NC2Nc3cc(C)nn3S2)cc1 (configuration not stated) | -1%
CC(=O)Nc1ccc(N2C(=O)CC(Sc3nccc(C)n3)C2=O)cc1 (configuration not stated) | 19.2%
CCc1ccc(NC(=O)CSc2nc3ccccc3c(=O)n2CCN2CCOCC2)cc1 | 2.3%
Cn1cc(CN2CCC(C(O)CCc3ccccc3)CC2)c(-c2ccccc2F)n1 (configuration not stated) | 28.2%
CSc1nnc(-c2ccncc2)n1CCCN1CCCC1=O | 86.5% (active)

SMILES | inhibition
COc1ccc(S(=O)(=O)N2CCOC2CNC(=O)C(=O)NCc2ccncc2)cc1C (configuration not stated) | 19.8%
COc1ccc(/C=N/NC(=O)C2CC2)c(OC)c1OC | 21.2%
COC(=O)c1ccc(NC(=O)CSc2nnc(-c3ccncc3)n2C)cc1 | -5.5%
C/C(=N\N(C)C)c1ccc(OCCOc2ccc([N+](=O)[O-])cc2)cc1 | 23.7%
CCn1cc(CCC(=O)NCc2ccc(F)cc2)c2ccccc21 | 38.1%
CCOc1ccc(OCc2cccc(C(=O)N(CC)CC)c2)cc1 | -26.2%
COc1cc(/C=N/N2CCN(c3ccccc3)CC2)ccc1OC(C)=O | 13.8%
COc1cccc(CNC(=O)Cn2c(=O)oc3cc(S(=O)(=O)N4CCCCC4)ccc32)c1 | 22.6%
CCCc1cc(-c2n[nH]c(=S)n2Cc2ccccc2)cs1 | 82.7% (active)
CCOc1ccc(CN2CCC(n3nccc3NC(=O)C3CC3)CC2)cc1CO | 12.7%
O=C(N/N=C\c1cccnc1)c1cc(-c2ccccc2)nc2c(Cl)cccc12 | 9%
O=C(CSc1cccc2cccnc12)N/N=C/c1cccnc1 | -11.2%
Cn1cc(CNC(=O)c2ccc(OC3CCN(Cc4ccccn4)CC3)cc2)cn1 | 69% (active)
COc1cc2c(cc1OC)C(/C=C/c1ccco1)=NCC2 | 5.3%
C=CCCC(=O)Nc1nc(C)c(-c2csc(Nc3ccc(Cl)cc3)n2)s1 | -1.4%
COc1ccc(C(=O)CSc2nnc(COc3ccccc3)n2Cc2ccco2)cc1 | 91.7% (active)
COc1ccc(CCNC(=O)COC(=O)c2ccc[nH]c2=O)cc1 | 0.3%
CCn1c(SCC(=O)NCC2CCCO2)nc2cc(S(=O)(=O)N3CCCCC3)ccc21 (configuration not stated) | 14.5%
CCOC(=O)c1ccc(NC(=O)CSc2nnc(COc3ccccc3OC)n2C)cc1 | 6.3%
COc1ccccc1CCCNC(=O)C1CCC(=O)N(CCN2CCOCC2)C1 (configuration not stated) | 4.2%
CCc1ccc(-c2nc(SCC(=O)NC3CCCC3)n[nH]2)cc1 | 19.2%

SMILES | inhibition
COc1ccc(N(Cc2cc3cc(OC)ccc3[nH]c2=O)S(C)(=O)=O)cc1 | -2.4%
CCc1nc2cccnc2n1-c1ccc(C(=O)O)cc1 | 35.1%
Cc1ccc(C(=O)N2CCC(n3nccc3NC(=O)Nc3cccc(F)c3)CC2)cn1 | 64% (active)
O=C(NCCN1CCCC(O)C1)c1cc(COc2c(F)cccc2F)on1 (configuration not stated) | 54.7%
O=C(N/N=C/c1ccccn1)c1cccc(NC(=O)c2ccc(Cl)cc2)c1 | 41.5%
CCCCSc1nnc2c(n1)OC=Nc1ccccc1-2 | 60.8% (active)
Cc1cccnc1NC(=O)c1cccc(S(=O)(=O)N2CCN(c3ccc(F)cc3)CC2)c1 | 27%
Cc1c(Cc2ccccc2)c(=O)oc2cc(OCC(N)=O)ccc12 | 61.5% (active)
N#Cc1ccc(S(=O)(=O)NCC(=O)OCC(=O)NCCc2ccccc2)cc1 | 28.7%
Cc1cc(S(=O)(=O)NCc2ccccn2)c(Cl)cc1Cl | 29.5%
Cc1ccc(C(=O)Nc2nnc(C3=COCCO3)o2)cc1C | -32.7%
Cc1cc(C)cc(NS(=O)(=O)c2ccc(F)cc2)c1 | 28.3%
O=C(NNS(=O)(=O)c1ccc([N+](=O)[O-])cc1)C1CCCCC1 | 61% (active)
CCn1c(SCC(=O)c2ccc3ccccc3c2)nnc1-c1cccs1 | 17.7%
C=CCn1c(SCc2ccc(Cl)c(Cl)c2)nnc1C(CO)NC(=O)c1ccc(OC)cc1 (configuration not stated) | -16.9%
CCc1ccc(/C=N/NC(=O)c2nnn(-c3nonc3N)c2CN2CCc3ccccc32)cc1 | 23.3%
Cc1[nH]c(C)c(S(=O)(=O)N2CCN(c3cccc(C(F)(F)F)c3)CC2)c1C(=O)N1CCCC1 | 12.1%
COc1cc2[nH]c(=S)n(CCN3CCCCC3C)c(=O)c2cc1OC (configuration not stated) | 24.2%
Cc1ccc(-c2n[nH]c(=S)n2/N=C/c2cc3c(cc2[N+](=O)[O-])OCO3)cc1 | 99.7% (active)
